Data: PubChem BioAssay (NCI)
The panel holds about 79,000 compounds, 15% with a hit somewhere; the sample as a whole holds those more often. A number with no mark means an inactive call. The source made the active and inactive calls. No stated cut-off is given here; in the data, active means growth inhibition above about 70%; inactive means the rest.

Assays:
[1] = NCI Yeast Anticancer Drug Screen. Data for the rad50 strain (AID 155);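 further: 0% = growth of vehicle-only cultures of the same strain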; conditions: S. cerevisiae rad50 strain growth inhibition; at 50.0 µM; active compounds read high
Method in brief: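 Vehicle-treated cultures provide the reference for the growth inhibition reported for compound-exposed, repair-deficient yeast.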

[2] = NCI Yeast Anticancer Drug Screen. Data for the mec2-1 strain (AID 157); conditions: S. cerevisiae mec2-1 strain, at 50.0 µM, active compounds read high
Method in brief: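 Test agents were screened against the mec2-1 yeast strain, with defined DNA repair or cell cycle alteration. Growth was scored as inhibition against vehicle-only controls.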

[3] = NCI Yeast Anticancer Drug Screen. Data for the sgs1 mgt1 strain (AID 161);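 further: 0% = growth of cultures given vehicle only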; conditions: S. cerevisiae sgs1 mgt1 strain, at 50.0 µM, active compounds read high
Method in brief: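 Read-out: growth inhibition vs vehicle controls. Cells: mutant yeast strain deficient in DNA damage repair.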

[4] = NCI Yeast Anticancer Drug Screen. Data for the cln2 rad14 strain (AID 165);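 further: 0% = growth equal to vehicle treated cultures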; conditions: S. cerevisiae cln2 rad14 strain, at 50.0 µM, active compounds read high
Method in brief: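 Growth of compound-exposed yeast (cln2 rad14 genotype) measured and expressed as inhibition relative to vehicle.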

[5] = NCI Yeast Anticancer Drug Screen. Data for the bub3 strain (AID 167); conditions: S. cerevisiae bub3 mutant strain, at 50.0 µM, active compounds read high
Method in brief: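 Mutant yeast screening strain plus compound; vehicle-treated cultures serve as the 0% inhibition reference.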

[6] = NCI Yeast Anticancer Drug Screen. Data for the mlh1 rad18 strain (AID 175); conditions: S. cerevisiae mlh1 rad18 strain growth inhibition; at 50.0 µM; active compounds read high
Method in brief: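 In this whole-cell yeast screen, a strain with altered DNA damage repair is challenged with compound, and its growth is measured against matched vehicle-treated controls.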

| SMILES | growth inhibition [1] | growth inhibition [2] | growth inhibition [3] | growth inhibition [4] | growth inhibition [5] | growth inhibition [6] |
| --- | --- | --- | --- | --- | --- | --- |
| COc1ccc2c(O)cc(C(=O)O)c(-c3ccccc3)c2c1 | -4.7% | -12.8% | -3.95% | -17.5% | 5.05% | -22.6% |
| CCOC(=O)c1c(-c2ccccc2)c(C)cn1C | -16.1% | -26% | -24.9% | 11% | -7.75% | 1% |
| COc1cc(C(=O)N(C)N(C)C)cc(OC)c1OC | 6.6% | -9.6% | 13.4% | 10.9% | -2.85% | -5.6% |
| CCCc1cc2c(cc1CSc1ccccc1C(=O)O)OCO2 | -13.6% | -8.75% | -1.9% | -84.7% | -7.6% | -12.4% |
| CCC(CC)(SC(C)C(N)=O)C(C)=O (stereo not drawn) | 0.35% | 7.4% | -16.3% | -11.3% | 5.75% | 0.6% |
| O=C(O)CC1SC2(C(=O)N(Cc3ccccc3)c3ccccc32)N(c2ccccc2)C1=O (stereo not drawn) | 45.4% | 29.8% | 32.5% | -8.55% | 8.55% | 53% |
| CCOC(=O)C(Cc1ccccc1)Nc1c(Cl)c(=O)oc2ccc(C)cc12 (stereo not drawn) | 18.6% | -3.2% | 32.7% | 26.9% | -16.4% | 19.6% |
| Cc1onc(-c2ccccc2Cl)c1C(=O)NCC(=O)O | -5.55% | 2.6% | -3.5% | 3.5% | 12.7% | -0.15% |
| c1ccc(Sc2cc(Sc3ccccc3)c3cccccc2-3)cc1 | 17.9% | -21.9% | -27.4% | -6.05% | 5.25% | 3.2% |
| CN1C/C(=C\c2ccccc2)C2=NN(C(N)=S)[C@H](c3ccccc3)[C@@H]2C1 | 3.5% | -18.1% | -5.85% | 10.9% | -19.8% | -16.9% |
| Cc1cc2nnc(-c3cccc([N+](=O)[O-])c3)n2c2nnnn12 | 25% | 31.1% | 21.6% | 66.7% | 37.8% | 36.7% |
| NC(=O)C1C2CC3C(C2)C31 (stereo not drawn) | 2.9% | 11.2% | -1% | -1% | 3.4% | 4.95% |
| O=C1c2c(nc3ccccc3c2-c2ccccc2)CN1Nc1ccccc1 | -12% | -24.9% | -9.45% | 5.65% | -37.7% | -19.4% |
| CCOC(=O)/C(C#N)=C/c1c[nH]c2ccccc12 | 19.6% | 6.05% | 3.5% | 23.8% | 19.3% | 31.4% |
| c1ccc(CCN(CCc2ccccn2)CCc2ccccn2)nc1 | -5.85% | -13.6% | 0.35% | 0.3% | 3% | 18% |
| Cc1ccc(-c2c(C#N)c(-c3ccccc3)c(C#N)c(=O)n2NS(=O)(=O)c2ccc(C)cc2)cc1 | 3.65% | 28.1% | 17.1% | 18.7% | 18.2% | 23.3% |
| C/C(CC(=O)N(C(C)C)C(C)C)=N\NC(=O)c1ccncc1 | -3.45% | -12.3% | -18.9% | 18.7% | -10.7% | 13.8% |
| CCN(CC)c1ccc(/C=C2\CCc3ccc([N+](=O)[O-])cc3C2=O)cc1 | 1.95% | -14.7% | 6.2% | -3.75% | 3.8% | -7.95% |
| CCCCCC(C/C=N/N(C)C)C(O)(C(F)(F)F)C(F)(F)F (stereo not drawn) | 1.35% | 2.1% | -5.15% | -5.15% | 15.4% | 73.2% (active) |
| CC(=O)NC(CCCNC(=O)N(CCCl)N=O)C(=O)NCc1ccccc1 (stereo not drawn) | -1.85% | -16.5% | 1.75% | 23.3% | 2.65% | -13.6% |

| SMILES | growth inhibition [1] | growth inhibition [2] | growth inhibition [3] | growth inhibition [4] | growth inhibition [5] | growth inhibition [6] |
| --- | --- | --- | --- | --- | --- | --- |
| O=C(/C=C/c1ccccc1)N/N=C/c1ccncc1 | 5.2% | 24.9% | 1.6% | -9.2% | -0.45% | 11.3% |
| COC1CCC2(C)C3CCC4C(=CCC5C(C)(C)C(O)CCC45C)CC3(C)CCC2C1(C)C (stereo not drawn) | -8.45% | -12.3% | -31.3% | -25.4% | 1.2% | -12.7% |
| O=C(c1ccc2ccccc2c1)C(Cl)C(Cl)c1ccccc1 (stereo not drawn) | -13.2% | 10.8% | -1.55% | -15.8% | 53.1% | -6.15% |
| O=C(N/N=C/c1ccc(Cl)cc1)c1cc(-c2ccccc2)nc2ccccc12 | 5.95% | 22.3% | 17.4% | 21.7% | 2% | -5.7% |
| Clc1ccc(C(Cl)(c2ccc(Cl)cc2)C(Cl)(Cl)Cl)cc1 | -14.1% | -14.4% | -7.4% | -6.2% | 32.9% | 11.8% |
| COc1ccc(NS(=O)(=O)c2ccc(N=Cc3c4ccccc4nc4ccccc34)cc2)nn1 | 96.8% (active) | 95.5% (active) | 91.6% (active) | 79.9% (active) | 93.5% (active) | 90.8% (active) |
| NC(=O)COc1ccc(Cl)cc1Cl | 16.6% | -0.5% | 28.4% | -0.4% | 5.7% | 20% |
| COC(OC)C1(c2ccccc2)NC(=O)N(Cc2ccccc2)C1=O (stereo not drawn) | 3.1% | -10% | -1.3% | -49.5% | 2.85% | -9.65% |
| CCc1cc(C(C)(C)C)cc(C(C)(C)C)c1O | 23.6% | 18.4% | -5.75% | 6.05% | 21.4% | 2.2% |
| Cc1sc2ccnc(C)c2c1S(=O)(=O)O | 5.3% | 9.95% | -9.95% | -3.5% | 15.2% | -12.4% |
| CCCCN(CC)C(=O)C(=O)Cc1nc2ccc(C(=O)c3ccccc3)cc2[nH]c1=O | 17.3% | 2.45% | -4.2% | 17% | 4.2% | 2.4% |
| COc1ccc(OC)c(C(O)P(=O)(c2ccccc2)c2ccccc2)c1 (stereo not drawn) | 12.5% | 1.65% | 31.4% | 12.2% | 27.1% | 27.2% |
| CCCCCCC(O)C/C=C\CCCCCCCCO (stereo not drawn) | 11.9% | -20.9% | 13.3% | -27.6% | 27.1% | 18.4% |
| CC(=O)N(C(C)=O)n1c(Cc2ccc(Cl)cc2)n[nH]c1=O | 32.1% | -53.7% | -26.3% | -5.55% | -30.9% | -65% |
| CN(C)C=Nc1ccc(F)cc1 | -16.1% | -5.6% | -11.4% | -20.1% | -1.8% | -2.1% |
| CN(C)CC(/C(Cc1ccccc1)=N\NC(=S)NN)c1ccccc1 (stereo not drawn) | 23.1% | 9.55% | 38.2% | 21.4% | -3.25% | 13.7% |
| O=C(O)C1=C(O)CCN=C1 | -24.1% | 2.7% | 11% | -10.8% | -3.95% | 27.1% |
| NC(CC(F)(F)F)C(=O)O (stereo not drawn) | 22.9% | 4.2% | 16.7% | 31.3% | -2.65% | 11.9% |
| Cc1nnc2c3nccnc3c(Cl)nn12 | 20.8% | 25% | 56.3% | – | 9% | 24.1% |
